Source: PubChem
Compounds with a hit are over-represented: about 3.5% of the library has one in this group of screens.
Myeloid diff MLP: induction of myeloid progenitor differentiation, primary screen, cell-based, flow cytometry, MLPCN library | ER-HoxA9 myeloid progenitors, lysozyme-GFP differentiation | calls only at 10 µM | 1% of 360,000 active | AID 624256, 2012;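 active means normalized GFP-positive differentiation at or above the plate's own cutoff, the solvent-only control mean plus 3 SD; inconclusive means no clear call, values can overlap the other calls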;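 further: cells exposed to compound for four days before flow analysis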
SKN-1 block: suppressors of acrylamide-induced Pgst-4::GFP reporter in worms, primary screen, SKN-1 inhibitor project, whole organism, uHTS, GFP/RFP fluorescence ratio, strain VP596. AID 624304, 2012. inhibition, % at 21.8 µM. C. elegans VP596 Pgst-4::GFP/RFP ratio, 24 h. 0.49% of 360,000 active;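 active means interference check ratio from 0.5 to 1.5 plus GFP to RFP signal ratio inhibition reaching or exceeding a fixed threshold, cut at about 30% in these data, passing the limit was not always enough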
M1 ag: human M1 muscarinic receptor agonists, primary screen, Fluo-8 calcium fluorescence, CHO-K1 cells, HTS; 0.33% of 360,000 active; CHO-K1 hM1, agonist mode; 0% DMSO, 100% acetylcholine EC100; activation, % at 3 µM; Muscarinic acetylcholine receptor M1 (Homo sapiens), P11229;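 active means activation above the run's mean compound activation plus 3 SD, cut at about 16% in these data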;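 further: peak over basal fluorescence ratio within a 140 s kinetic read after compound addition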
M1 PAM: human M1 muscarinic receptor positive allosteric modulators, primary screen, CHO-K1 cells, Fluo-8 calcium fluorescence, 1536-well; Muscarinic acetylcholine receptor M1 (Homo sapiens), P11229; CHO-K1 hM1, ACh EC20; 0% = ACh EC20, 100% = maximal ACh; activation, % at 3 µM; 0.088% of 360,000 active; AID 588819, 2011; in the data active means activation above about 19%, passing the limit was not always enough
ATG4B inhibitor: ATG4B protease inhibitors, primary screen, biochemical, fluorescence, uHTS. Cysteine protease ATG4B (Homo sapiens), Q9Y4P1. AID 504462, 2011. inhibition, % at 8.33 µM. 0.51% of 340,000 active. ATG4B cleavage of LC3-PLA2, NBD-HPC fluorescence, 1 h; in the data active means inhibition above about 40%
Target sequence (Q9Y4P1 whole entry, looked up): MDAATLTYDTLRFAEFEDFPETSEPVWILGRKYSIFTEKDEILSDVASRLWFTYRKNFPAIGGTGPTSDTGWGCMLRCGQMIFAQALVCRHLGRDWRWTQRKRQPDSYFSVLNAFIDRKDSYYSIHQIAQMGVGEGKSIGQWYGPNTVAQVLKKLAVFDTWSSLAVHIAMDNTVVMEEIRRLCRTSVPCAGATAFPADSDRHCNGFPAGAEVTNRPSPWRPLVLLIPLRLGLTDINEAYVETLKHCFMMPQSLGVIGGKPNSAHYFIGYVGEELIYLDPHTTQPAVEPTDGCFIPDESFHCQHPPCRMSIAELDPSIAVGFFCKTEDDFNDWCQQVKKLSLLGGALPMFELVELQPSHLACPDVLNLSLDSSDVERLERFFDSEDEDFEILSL
M1 antag: human M1 muscarinic receptor antagonists, primary screen, CHO-K1 cells, Fluo-8 calcium fluorescence, 1536-well. Muscarinic acetylcholine receptor M1 (Homo sapiens), P11229. CHO-K1 hM1, ACh EC80 antagonist. inhibition, % at 3 µM. 1.3% of 360,000 active;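 active means percent inhibition above its own plate's cutoff, namely the mean of that plate's compound wells plus 3 SD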;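 further: peak over basal fluorescence ratio during 140 s after agonist addition; 0% = ACh EC80 plus DMSO and 100% = DMSO alone without agonist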
Active calls of the source: *; i = inactive; u = inconclusive; x = not tested or not shown; + = active, no number.

SMILES	Myeloid diff MLP	SKN-1 block	M1 ag	M1 PAM	ATG4B inhibitor	M1 antag
O=C(N[C@H]1C/C=C\C[C@H](CC(=O)N(CCO)Cc2ccccc2)C(=O)NC[C@H](c2ccccc2)OC1=O)OCC1c2ccccc2-c2ccccc21	i	14	-10	12	0	-15
O=C(COc1ccc2ccccc2c1Br)Nc1cccnc1	u	2	2	-6	-10	3
CCCOc1ccc(Br)cc1CSC(=N)N	i	13	-3	-16	-3	26*
CCOC(=O)c1c(C)n(-c2ccccc2)c2ccc(OCCN(C)C)cc12	i	-7	0	-2	-3	0
O=C(COC(=O)c1ccc(Br)cc1)NCc1ccccc1	i	-1	-5	11	-2	-11
O=C(O)Cn1cc(C(=S)N2CCOCC2)c2ccccc21	i	-5	2	27*	-1	-27
COc1cccc(C(=O)C2CCCN(Cc3cccc(-n4nc(C)cc4C)c3)C2)c1 (stereo not drawn)	i	10	-10	-30	-6	60*
N#C/C(=C\c1ccc(O)cc1)C(=O)NCc1cccc(Cl)c1	i	8	24*	10	-2	-12
O=C(c1ccc2c(=O)n3c(nc2c1)CCCCC3)N1CCN(C(c2ccccc2)c2ccccc2)CC1	i	4	-14	-34	14	79*
O=C(COC(=O)c1ccc(S(=O)(=O)N2CCCC2)cc1)NCc1ccco1	i	-6	-3	2	-6	7
O=C(O)c1cccnc1SC1CC(=O)N(c2ccccc2)C1=O (stereo not drawn)	i	0	2	8	-6	3
Clc1ccc(C[n+]2cc(-c3ccccc3)n3c2CCCCC3)c(Cl)c1	i	-18	-7	-6	2	12
Cn1c(=O)c2c(nc(NCCc3ccccc3)n2CC(=O)NCCc2ccccc2)n(C)c1=O	i	-3	-3	7	-7	-1
CCN1CCCC1CNC(=O)c1ccc(Sc2ccc(F)cc2)c([N+](=O)[O-])c1 (stereo not drawn)	i	8	-7	-26	-7	100*
O=C1Nc2ccc(Br)cc2C12NNc1ccccc1O2 (stereo not drawn)	+	6	10	-1	4	20
Oc1ccc(CNc2ccc(F)cc2)c2cccnc12	+	2	1	11	-4	-13
c1ccc(C(c2ccccc2)c2noc(CN3CCN(CC4CC4)CC3)n2)cc1	i	5	-8	-27	-11	94*
CCCCNC(=O)N1CCc2[nH]c3ccccc3c2C1	i	-16	19*	8	-3	-13
Cc1cc(CC(C)C)n(-c2nc3ccccc3c(=O)n2OCc2ccccc2)n1	i	37*	-5	2	-2	-9
CC1=C(C(=O)N2CCCCCC2)CC(CC(=O)NCCCN(C)C)C(=O)N1CCCN1CCCC1=O (stereo not drawn)	i	11	x	x	x	x
N/C(=N\OC(=O)c1cccs1)c1ccc(Cl)cc1	i	52*	-3	5	-11	-14
CCOc1ccc(NC(=S)Nc2cc(OC)c(Cl)cc2OC)cc1	i	-3	-6	-2	3	6
O=C(NCCn1cc(SCC(=O)N2CCOCC2)c2ccccc21)c1c(F)cccc1F	i	6	-2	-4	-10	-1
c1cc(-c2cc3nc(NCC4CC4)ccn3n2)ccc1OCCN1CCOCC1	i	-2	-2	-18	x	13
N/C(=N\OC(=O)Cc1cccs1)c1ccccc1	i	12	-3	5	0	-9
SMILES	Myeloid diff MLP	SKN-1 block	M1 ag	M1 PAM	ATG4B inhibitor	M1 antag
C=CCn1c(C)c(C(C)=O)c(N2CCCC2)nc1=S	i	4	-6	-20	13	98*
COc1ccc(CCNC(=S)N2CCN(S(=O)(=O)c3ccc(C)cc3)CC2)cc1	i	-1	3	5	-11	-11
Cc1ccc(C(C)C)c(OCCCN(C)Cc2ccccc2)c1	i	15	-8	-26	4	59*
c1ccc(CCNc2nc(-c3ccncc3)nc3ccccc23)cc1	i	-6	-4	-14	-2	35*
O=c1[nH]c2ccccc2cc1CN(CC1CCCO1)S(=O)(=O)c1ccccc1 (stereo not drawn)	i	11	-1	-1	-11	2
CN1CCCNc2nc3ccccc3nc21	+	0	-2	10	-4	-27
CN1CCN(c2nc(-c3ccccc3)cc(C(F)(F)F)n2)CC1	i	-19	-4	-19	5	43*
COCCNc1nc(NCc2ccccc2)nc2ccsc12	i	18	79*	-33	x	100*
COc1ccc(-c2cc(=O)oc3c(C)c(OCC(=O)Nc4cccnc4)ccc23)cc1	i	-2	-2	-4	-2	9
CC(C)[C@H](NC(=O)c1ccc(Cl)cc1Cl)C(=O)NNc1cccc(C(=O)O)c1	i	-14	-4	2	-5	-9
Cc1nnsc1C(=O)N1CCC(CO)(Cc2ccccc2Cl)CC1	i	9	-4	4	0	-8
COc1ccc(-c2cc(NC(C)=O)c3ncc(-c4ccc(F)cc4)n3c2)cc1OC	i	-8	-4	-2	x	-7
C1CCN(C2CCN(c3nc4nonc4nc3N3CCSCC3)CC2)C1	i	3	-10	-24	-3	27*
CN(C)c1ccc(C=Nc2ccc(N(C)C)cc2)cc1	i	4	-4	5	-6	-44
CC(NC(=O)c1ccc(Br)cc1)c1ccccc1 (stereo not drawn)	i	13	-7	1	-3	5
Cc1noc(C)c1S(=O)(=O)N1CCN(c2ccc(Cl)cc2)CC1	i	9	-4	1	-1	-5
CCOc1ccccc1CNn1nnnc1N	+	13	-2	5	-4	6
CC(C)[C@H](NC(=O)c1ccccc1)C(=O)OCC(=O)c1c(N)n(C)c(=O)n(C)c1=O	i	0	-2	-12	-10	29*
CCC(=O)Nc1ccc2c(c1)OC[C@@H](C)N(Cc1cccc(F)c1)C[C@@H](C)[C@@H](OC)CN(C)C2=O	i	9	x	x	x	x
